Source: ChEMBL document CHEMBL3988442, “University of Dundee, Small-Polar-MMV Screening Library” (2021)

Target: T1, Aspartate--tRNA(Asp/Asn) ligase (Mycobacterium tuberculosis (strain ATCC 25618 / H37Rv)) (UniProt P9WFW3)
T1 sequence (whole entry): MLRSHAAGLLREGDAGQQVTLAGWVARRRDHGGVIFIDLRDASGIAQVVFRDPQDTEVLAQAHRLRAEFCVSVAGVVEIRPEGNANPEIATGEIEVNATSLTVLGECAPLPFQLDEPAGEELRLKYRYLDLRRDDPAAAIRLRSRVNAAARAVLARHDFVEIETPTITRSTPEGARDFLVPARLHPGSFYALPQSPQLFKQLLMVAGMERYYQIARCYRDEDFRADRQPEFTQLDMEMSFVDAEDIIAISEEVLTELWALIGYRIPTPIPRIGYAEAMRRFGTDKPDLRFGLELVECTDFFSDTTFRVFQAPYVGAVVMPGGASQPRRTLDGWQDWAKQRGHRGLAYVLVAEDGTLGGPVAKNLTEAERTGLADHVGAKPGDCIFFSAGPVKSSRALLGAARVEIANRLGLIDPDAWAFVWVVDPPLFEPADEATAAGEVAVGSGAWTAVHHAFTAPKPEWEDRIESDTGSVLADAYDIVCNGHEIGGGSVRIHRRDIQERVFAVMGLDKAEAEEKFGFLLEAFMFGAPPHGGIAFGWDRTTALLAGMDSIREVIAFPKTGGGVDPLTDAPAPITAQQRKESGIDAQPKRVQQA
Assay: Assay for Asp RNA synthetase-1 from Mycobacterium tuberculosis
Format: functional
Parameters: scale not given: in the data most compounds retested in dose-response had high values
Settings: 30 µM

Structure (SMILES) | Percent Effect [%]
CCCc1n[nH]c(C2CN(C(=O)c3ccco3)CCO2)n1 (stereo not given) | -0.955
O=C(Cc1ccccn1)N1CCc2nc(-c3cnccn3)nc(O)c2C1 | -2.49
CCC1CN(c2nnc(C)c(C)c2C#N)CCO1 (stereo not given) | 0.1
CC(C)NC(=O)c1n[nH]c(-n2cnnc2)n1 | -4.62
CC(C)(C)NC(=O)NC(=O)CNC(C)(C)c1ccc2c(c1)OCCO2 | 0.459
CN(C)c1ccc(C(=O)NCC2(c3ccccc3)CCOCC2)cc1 | 1.31
Cc1ccc(N2CC[C@H]3OCC[C@@]3(C(=O)NC(C)C)C2)nn1 | -2.66
COCc1noc(C2(c3ccc(F)cc3)CCOCC2)n1 | -2.06
O=C(CCNC(=O)c1ccccc1)Nc1ccncc1 | -1.89
Cc1csc(C2CCCN(C(=O)c3cnc4n[nH]c(C)c4c3)C2)n1 (stereo not given) | 0.533
Cn1cc(CN2CCCN(C(=O)c3cc(Cl)cn3C)CC2)cn1 | -4.75
CCc1ccccc1CN1CC[C@@H](NC(=O)c2cccnc2)[C@H](O)C1 | -4.34
Cc1nc(CN2CCCC2c2c(C)nn(C)c2Cl)no1 (stereo not given) | -3.26
CC(C)NC(=O)N1CC[C@@H]2CN(Cc3cccc(Cl)c3)S(=O)(=O)[C@@H]2CC1 | 5.42
Cc1noc(C)c1CNC(=O)N1CCN(Cc2cscn2)CC1 | 0.233
Cc1ncc(CN2Cc3ccccc3O[C@]3(CC[C@H](CO)CC3)C2)cn1 | 0.551
CC(NC(=O)CCn1cncn1)c1nnc2n1CCCCC2 (stereo not given) | -0.486
CCn1ncc(CN2CCc3c(nc(-c4cccnc4)[nH]c3=O)C2)c1C | -5.25
CC(Nc1cccc(CN2CCOC2=O)c1)C(=O)Nc1ccccc1F (stereo not given) | 1.17
CCCS(=O)(=O)N1CCN(c2cc(-n3cnc(C)c3C)nc(C)n2)CC1 | -3.39

Structure (SMILES) | Percent Effect [%]
Cc1csc2nc3n(c(=O)c12)CCN(C(=O)c1ccncc1)CC3 | -3.92
CC(=O)N1CCCN(C(=O)c2csc(-c3ccc(C)cc3C)n2)CC1 | -7.84
COc1ccc(S(=O)(=O)N2CCC(S(C)(=O)=O)CC2)cc1C | 1.12
O=C(C1=CCCC1)N1CCO[C@H]2[C@@H](OCC3CC3)CC[C@@H]21 | 2.53
COCCN(C)C[C@@H]1CN(C(=O)c2ccoc2)C[C@@H]1CO | -4.07
Cc1ccc(C(CNC(=O)NCc2cc[nH]n2)N2CCOCC2)o1 (stereo not given) | 0.256
O=C(CCc1cccs1)N1CCC(Nc2cccnn2)CC1 | -2.47
CN(C)Cc1nn(C)c2c1CCN(S(=O)(=O)c1cccs1)C2 | 3.37
CC(C)Oc1cccc(C(=O)C2CCCN(C(=O)c3ccccn3)C2)c1 (stereo not given) | -1.79
CC(NC(=O)NCc1ccoc1)c1ccc2c(c1)CCC(=O)N2 (stereo not given) | -9.2
CNS(=O)(=O)c1cccc(CNC(=O)c2c(C)oc(C)c2C)c1 | -7.7
CCOc1ccc(Cl)cc1C1CCCN1 (stereo not given) | 3.74
Cn1cc(CN(Cc2ccccc2)CC(O)c2cccs2)cn1 (stereo not given) | 0.353
O=C(NCCCNc1ccccc1)c1scnc1Cl | -0.926
COc1ccccc1CC(=O)N1CCC(NCc2c[nH]nc2C)CC1 | 4.54
Cc1ccc(NC(=O)N2C[C@H]3CC[C@@H]2CN(Cc2cscn2)C3)cc1 | -2.57
O=C(NCc1ccccn1)[C@@H]1CCO[C@@H]2CCN(Cc3ccoc3)C[C@H]21 | 7.04
COCc1cc(O)nc(C2CCCN(Cc3cc(OC)ccc3F)C2)n1 (stereo not given) | 1.71
Cn1cccc1C(=O)N1CCc2ncnc(N3CCCC3)c2CC1 | -0.927
CCn1cnnc1CNC(=O)N1CCN(Cc2ccccc2)CC1 | -0.692
